Screening results from PubChem.
DUX4 txn inh: inhibitors of DUX4-driven ZSCAN4 reporter expression, primary screen, 293T cells, Gaussia and Italica luciferase; 293T-iDUX4 ZSCAN4-Gaussia luciferase reporter, 24 h; hits give low values; activity change, negative = inhibition, % (no concentration beside the values); actives 0.8% (n = 37,000); AID 1224904, 2016;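 active means mean inhibition of at least 10% in the main channel, exceeding the control channel by a set limit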
Large screens that a line does not name were inactive; ! = a repeat was not active. Many of the other results were omitted from the sample, so hits are more common in it than they were.

C[C@H](CO)N1C[C@H](C)[C@@H](CN(C)Cc2cccc(C(F)(F)F)c2)OCc2ccccc2-c2c(n(C)c3ccccc23)C1=O	DUX4 txn inh -54
COc1ccc(NC(=O)N2CCCCN3[C@@H](CO)[C@H](c4ccc(C#CCC(C)C)cc4)[C@@H]3C2)cc1	none
COc1ccccc1C#Cc1ccc([C@@H]2[C@H]3CN(CCC(F)(F)F)CCCCN3[C@H]2CO)cc1	DUX4 txn inh -30
CCCNC(=O)[C@@H]1[C@@H](CO)[C@@H]2Cn3c(ccc(C4=CCCC4)c3=O)[C@@H]2N1C(=O)CC1CC1	none
O=C(c1ccc2c(c1)OCO2)N1CC[C@@H]2[C@H]1c1cc(-c3ccccc3)ccc1N[C@@H]2CO	none
C[C@H](CO)N1C[C@H](C)[C@@H](CN(C)S(=O)(=O)c2ccc(F)cc2)OCc2ccccc2-c2c(n(C)c3ccccc23)C1=O	none
CO[C@@H](C(=O)N(C)C[C@@H]1OCc2ccccc2-c2c(n(C)c3ccccc23)C(=O)N([C@@H](C)CO)C[C@H]1C)c1ccccc1	none
CC(=O)N1[C@H](CO)[C@H](c2ccccc2)C12CN(C(=O)c1cnccn1)C2	none
O=C(Cc1ccccc1)N1CC(=O)N2[C@H](CO)[C@@H](c3ccc(C#CCc4ccccc4)cc3)[C@@H]2C1	DUX4 txn inh -33
COc1ccc(S(=O)(=O)N2[C@@H]3CNC[C@H]2C3c2ccc(-c3ccccc3F)cc2)cc1 (stereo not given in full)	none
CN1CCCCN2[C@H](C1)[C@@H](c1ccc(C#CC3(O)CCCC3)cc1)[C@@H]2CO	none
COc1ccc(NC(=O)N2CCCCN3[C@H](C2)[C@H](c2ccc(C#CCC(C)C)cc2)[C@@H]3CO)cc1	none
CC(C)CC#Cc1ccc([C@@H]2[C@@H](CO)N3C(=O)CN(C(=O)c4cccc(F)c4)C[C@H]23)cc1	none
C[C@@H]1CN([C@@H](C)CO)C(=O)c2cc(C3=CCCCC3)cnc2O[C@H]1CN(C)C(=O)CN1CCOCC1	none
OC[C@H]1[C@@H](c2ccc(C#CC3(O)CCCC3)cc2)[C@H]2CN(Cc3ccncc3)CCCCN21	none
CCCNC(=O)N1C[C@@H]2N[C@H](C1)C2c1ccc(-c2cccnc2)cc1 (stereo not given in full)	none
C[C@H](CO)N1C[C@H](C)[C@H](CN(C)S(=O)(=O)CC(F)(F)F)OCc2ccccc2-c2c(n(C)c3ccccc23)C1=O	DUX4 txn inh -33
O=C(c1ccccc1)N1CC[C@H]2[C@H](CO)Nc3ccc(C#Cc4cccc(F)c4)cc3[C@H]21	none
Cc1cccc(-c2ccc(C3[C@@H]4CN(C(=O)C5CCOCC5)C[C@H]3N4)cc2)c1 (stereo not given in full)	none
O=C(C1CC1)N1CCCCN2[C@H](CO)[C@@H](c3ccc(-c4cccc(F)c4)cc3)[C@H]2C1	none
COc1cccc(-c2ccc(C3[C@@H]4CN(S(=O)(=O)c5ccccc5F)C[C@H]3N4)cc2)c1 (stereo not given in full)	none
CN(C)C(=O)c1ccc(-c2ccc([C@H]3[C@H]4CN(CCC(F)(F)F)CCCCN4[C@H]3CO)cc2)cc1	none
Cc1cccc(S(=O)(=O)N2C[C@@H]3N[C@H](C2)C3c2ccc(-c3ccccc3C)cc2)c1 (stereo not given in full)	DUX4 txn inh -73!
C[C@@H]1CN([C@H](C)CO)C(=O)c2c(c3ccccc3n2C)-c2ccccc2CO[C@@H]1CN(C)Cc1cccc2c1OCCCO2	none
CCC(=O)N1[C@H](CO)[C@H](c2ccc(-c3ccc(F)cc3)cc2)C12CN(C(C)=O)C2	none
Cc1ccccc1S(=O)(=O)N1CCCCN2[C@H](CO)[C@@H](c3ccc(-c4cccc(F)c4)cc3)[C@@H]2C1	DUX4 txn inh -20
C[C@@H]1CN([C@@H](C)CO)C(=O)c2cc(NC(=O)C3CCCCC3)ccc2O[C@@H](C)CCCCO[C@@H]1CN(C)C(=O)c1ccccc1	none
CN1CCN(C(=O)C[C@H]2CC[C@H]3[C@@H](COC[C@H](O)CN3C(=O)Nc3ccc(Cl)cc3)O2)CC1	none
C[C@H](CO)N1C[C@H](C)[C@@H](CN(C)C(=O)Nc2ccccc2C(F)(F)F)OCc2ccccc2-c2c(n(C)c3ccccc23)C1=O	none
COc1ccccc1-c1ccc(C2[C@@H]3CN(Cc4cccc(F)c4)C[C@H]2N3)cc1 (stereo not given in full)	DUX4 txn inh -48
CC(C)NC(=O)N1C[C@@H]2[C@H](c3ccccc31)[C@@H](CO)N2C(=O)c1ccccn1	none
O=C(c1cccnc1)N1CC2(C1)[C@@H](c1ccccc1)[C@@H](CO)N2Cc1cccnc1	none
C/C=C/c1ccc([C@H]2[C@@H](CNCC)N(c3nc(C)c(C)s3)[C@H]2CO)cc1	none
CN(C)C(=O)c1cccc(-c2ccc(C3[C@@H]4CN(S(=O)(=O)c5cccc(Cl)c5)C[C@H]3N4)cc2)c1 (stereo not given in full)	DUX4 txn inh -28
COc1ccccc1CNC(=O)C[C@@H]1C[C@H]2c3cc(NC(=O)Nc4ccccc4F)ccc3O[C@H]2[C@H](CO)O1	none
N#Cc1cccc(-c2ccc(C3[C@@H]4CN(Cc5ccccc5)C[C@H]3N4)cc2)c1 (stereo not given in full)	DUX4 txn inh -27
C[C@@H]1CN([C@H](C)CO)C(=O)c2c(c3ccccc3n2C)-c2ccccc2CO[C@H]1CN(C)Cc1ccc(O)cc1	none
